Results taken from PMC4336329 (PLoS ONE, 2015).
Hit rate of the full screen: of about 310,000 compounds, about 14,000 (4.5%) showed an effect of 50% or more. The effect is printed as a negative number. The sample as a whole holds a higher share of strong results than the screen did.

Biological target: human ether-à-go-go-related gene (hERG) potassium channel (human, UniProt Q12809)
Assay: primary screen, population patch clamp on CHO cells stably expressing hERG; higher = less effect of the substance
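Note: peak tail current of the secondary pulse compared with the same well before compound.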

Chain of human ether-à-go-go-related gene (hERG) potassium channel (Q12809 whole entry, looked up): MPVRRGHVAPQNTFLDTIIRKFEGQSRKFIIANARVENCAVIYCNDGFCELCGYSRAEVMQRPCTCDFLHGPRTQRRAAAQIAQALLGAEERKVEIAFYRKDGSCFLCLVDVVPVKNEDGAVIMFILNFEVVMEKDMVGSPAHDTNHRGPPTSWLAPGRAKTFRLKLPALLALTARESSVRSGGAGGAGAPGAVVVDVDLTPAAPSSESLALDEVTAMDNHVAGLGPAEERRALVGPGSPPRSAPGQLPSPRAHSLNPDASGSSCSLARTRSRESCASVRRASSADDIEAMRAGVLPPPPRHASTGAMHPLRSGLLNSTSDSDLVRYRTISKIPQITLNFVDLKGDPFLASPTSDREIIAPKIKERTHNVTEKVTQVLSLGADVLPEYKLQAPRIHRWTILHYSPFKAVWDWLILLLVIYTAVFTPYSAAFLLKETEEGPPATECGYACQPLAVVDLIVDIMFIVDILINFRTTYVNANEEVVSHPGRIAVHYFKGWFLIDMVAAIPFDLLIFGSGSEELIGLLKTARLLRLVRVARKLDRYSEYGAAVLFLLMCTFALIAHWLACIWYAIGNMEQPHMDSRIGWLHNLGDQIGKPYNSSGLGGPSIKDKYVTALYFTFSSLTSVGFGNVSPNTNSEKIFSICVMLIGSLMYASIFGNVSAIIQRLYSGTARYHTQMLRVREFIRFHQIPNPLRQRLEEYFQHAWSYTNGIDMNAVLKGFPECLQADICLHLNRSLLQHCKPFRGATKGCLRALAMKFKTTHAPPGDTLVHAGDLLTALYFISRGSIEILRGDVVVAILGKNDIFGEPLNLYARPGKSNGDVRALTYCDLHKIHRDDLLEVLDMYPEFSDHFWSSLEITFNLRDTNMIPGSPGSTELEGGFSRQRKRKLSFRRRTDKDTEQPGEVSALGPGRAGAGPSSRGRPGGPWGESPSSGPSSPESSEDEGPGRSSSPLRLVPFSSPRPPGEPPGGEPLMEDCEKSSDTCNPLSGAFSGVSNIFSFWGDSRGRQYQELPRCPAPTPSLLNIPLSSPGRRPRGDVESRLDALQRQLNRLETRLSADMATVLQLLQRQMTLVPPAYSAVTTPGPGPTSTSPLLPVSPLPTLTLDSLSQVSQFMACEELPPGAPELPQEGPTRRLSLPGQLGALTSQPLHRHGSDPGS

| SMILES | hERG current change (%, negative = inhibition) at 10uM [%] |
| --- | --- |
| CCOC(=O)C1CCN(Cc2cn[nH]c2-c2ccccc2)CC1.O=C(O)C(=O)O | -9.8 |
| CCN(CC)C(=O)c1ccc2c(c1[N+](=O)[O-])C(=O)c1ccccc1C2=O | 6.69 |
| O=C(Nc1ccccc1)OCc1ccccn1 | 10.8 |
| Cc1ccn2c(C(=O)N/N=C\c3ccccc3[N+](=O)[O-])c(C)nc2c1 | -27.2 |
| Cc1ccc([N+](=O)[O-])c(OCCN2CCNCC2)c1.O=C(O)C(=O)O | -14.6 |
| O=C1CCCCC1Sc1nnc(Nc2ccccc2)s1 (stereo not drawn) | -7.47 |
| CCCC(=O)C1C(=O)CC(C)(C)C(c2cc(C)no2)C1=O (stereo not drawn) | -6.76 |
| Cc1ccc(C(=O)C2CN(C)CC2C(=O)c2ccc(C)cc2)cc1 (stereo not drawn) | -57 |
| CC(=O)NC(Cc1cccc(F)c1)C(=O)NC1CCN(c2nnnn2-c2ccccc2)CC1 (stereo not drawn) | -5.71 |
| CCN1CCCC1CN(Cc1cc2ccc(C)cc2[nH]c1=O)C(=S)Nc1cccc(OC)c1 (stereo not drawn) | -70.7 |
| COc1ccc(Oc2cccc(Cl)c2CNC(=O)c2ccccc2C(=O)O)cc1 | 4.98 |
| CCOc1cc(CNc2ncc(-c3ccc(OC)cc3)n2C)ccc1O.O=C(O)C(=O)O | -48.3 |
| OCC[C@H]1C[C@@H](O)[C@H](O)[C@]2(OCc3ccccc32)O1 | -0.346 |
| COc1ccc(CCN(C)C2CCCN(S(=O)(=O)N(C)C)C2)cc1OC (stereo not drawn) | -8.26 |
| Cc1ccccc1C(=O)NCCCn1ccnc1 | 18.3 |
| COc1ccc2c(C)cc(SCC(=O)Nc3cccnc3Cl)nc2c1 | 10.3 |
| C=CCNC(=O)NC(=O)CSc1nc2cc([N+](=O)[O-])ccc2n1-c1cccc(C(F)(F)F)c1 | 20.8 |
| Cc1onc(-c2c(F)cccc2Cl)c1C(=O)OCc1cnc(Cl)s1 | -3.61 |
| COc1ccccc1C(=O)NCC(c1cccs1)N1CCc2ccccc21 (stereo not drawn) | 1.26 |

| SMILES | hERG current change (%, negative = inhibition) at 10uM [%] |
| --- | --- |
| Cc1ccc(CC(=O)NCCC(=O)O)cc1 | 16.9 |
| O=C(NC1CCN(Cc2ccccc2)CC1)C(NS(=O)(=O)c1cccc2nsnc12)c1ccccc1 (stereo not drawn) | -44.6 |
| CCOC(=O)CNC(=O)CSc1nc2cccnc2n1Cc1ccccc1 | -53.9 |
| CSCC(C)N1CCC(CCC(=O)NC2CC2)CC1 (stereo not drawn) | -18.1 |
| CCOC(=O)N1CCN(C(=O)c2cc(-c3ccc(F)cc3)[nH]c2C)CC1 | -72.3 |
| Cc1ccc(-n2c3c(cc(C(=O)O)c2=O)C(=O)CC(C)(C)C3)cc1 | 19.2 |
| COc1ccc(-n2c(=O)c3ccccc3n(CC(=O)NCC3CCCO3)c2=O)cc1 (stereo not drawn) | 13.4 |
| CCC(Sc1nncn1C)C(=O)Nc1nnc(-c2ccccc2Cl)s1 (stereo not drawn) | -11 |
| O=C(CSC1=Nc2ccccc2C2=NC(c3ccccc3)C(=O)N12)NC1CCCCC1 (stereo not drawn) | -20.1 |
| Cc1ccc(-c2cn(S(=O)(=O)c3cccc([N+](=O)[O-])c3)nc2N)cc1 | 15.3 |
| CN(Cc1nccs1)C(=O)C1CCC(=O)N(Cc2ccccc2F)C1 (stereo not drawn) | -16.1 |
| Cc1nn(Cc2ccccc2Cl)c2sc(C(=O)NCCCn3ccnc3)cc12 | -82.6 |
| COC(=O)c1ccc(OC(=O)CCN2c3ccccc3Sc3ccccc32)cc1 | 8.91 |
| O=c1ccc(-c2ccc(S(=O)(=O)Nc3cccc(Br)c3)o2)n[nH]1 | 14.8 |
| CCc1ccccc1OCC(=O)N(CC)CC(=O)NCc1ccc(F)cc1 | 8 |
| COc1ccc(-c2ocnc2C(=O)Nc2ccc3c(c2)CCC3)cc1 | 8.64 |
| O=C(c1ccc(Cl)c([N+](=O)[O-])c1)N1CCN(Cc2ccc3c(c2)OCO3)CC1 | -26.7 |
| O=C(NC1(C(=O)NC2CCCCC2)CCCCC1)c1ccccn1 | 2.56 |
| COc1ccc(-c2ccc(SCc3cccnc3)nn2)cc1OC | 29 |

| SMILES | hERG current change (%, negative = inhibition) at 10uM [%] |
| --- | --- |
| CN1CCc2c(sc(NC(=O)CS(=O)(=O)c3ccccc3)c2C(N)=O)C1.Cl | -23.4 |
| Cc1ccc(S(=O)(=O)CCC(=O)OCC(=O)NCc2ccc(Cl)cc2)cc1 | 36.8 |
| Cc1cc(C)n2cc(CSCc3ccccc3)nc2n1 | -36.9 |
| CN1CCN(c2ccc(NC(=O)c3ccc(C(F)(F)F)cc3)cn2)CC1 | -73.2 |
| COC(=O)c1cc(=O)nc2scc(C)n12 | -23.1 |
| O=C(Nc1cc(C(F)(F)F)ccc1Cl)c1ccc(NC(=O)C(F)(F)F)cc1 | 0.159 |
| CN1CCN(C(=O)C2=C[C@@H](C3CCCCC3)C[C@@H](OCc3ccc(CO)cc3)O2)CC1 | -13.6 |
| O=C(NC1CCN(Cc2ccccc2)CC1)c1ccccc1OCc1ccccc1Cl | -69.2 |
| CCOc1ccc(OCC)c(S(=O)(=O)N2CCCCC2)c1 | -12.2 |
| O=C(N/N=C/c1ccc(Br)s1)c1cccc([N+](=O)[O-])c1 | 12.2 |
| CNC(=O)c1cc(-c2ccc(Cl)cc2)n(-c2ccccc2)n1 | 4.41 |
| Cc1ccc(C)c(Cn2c3ccccc3c3cnn(CC(=O)NCCCN4CCCCC4)c(=O)c32)c1 | -71.9 |
| Cc1cc(C)c2c(n1)nn1c(N3CCN(c4ccccc4)CC3)cc(C)nc21 | 4.66 |
| COc1ccc(N2CCN(C(=O)c3cc(C4CC4)nn3-c3ccccc3)CC2)cc1 | -44.4 |
| CCn1c(SCC(=O)NC2CCCC2)nnc1-c1ccoc1C | 14 |
| O=C(CN1C(=O)CSc2ncccc21)Nc1cccc(Cl)c1 | -25.4 |
| Cc1ccc(C)c(NC(=O)CN(C)C(=O)[C@@H](NC(=O)c2ccc(C(C)(C)C)cc2)C(C)C)c1 | -16.5 |
| CC(C)C(=O)N1CCN(c2ccccc2NC(=O)COc2ccccc2)CC1 | -57.6 |
| c1ccc(Cn2ccnc2)cc1 | 19.6 |
